# According to paper PMC4336329 (PLoS ONE, 2015):
# The campaign covered roughly 310,000 compounds. About 14,000 (4.5%) showed an effect of 50% or more. The effect is printed as a negative number. The full list was thinned out, with strong results kept by preference.
# Biological target: human ether-à-go-go-related gene (hERG) potassium channel (human, UniProt Q12809)
# Test: primary screen, population patch clamp on CHO cells stably expressing hERG; higher = less effect of the substance
# 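Further: peak tail current of the secondary pulse compared with the same well before compound.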
# Chain of human ether-à-go-go-related gene (hERG) potassium channel (Q12809 whole entry, looked up): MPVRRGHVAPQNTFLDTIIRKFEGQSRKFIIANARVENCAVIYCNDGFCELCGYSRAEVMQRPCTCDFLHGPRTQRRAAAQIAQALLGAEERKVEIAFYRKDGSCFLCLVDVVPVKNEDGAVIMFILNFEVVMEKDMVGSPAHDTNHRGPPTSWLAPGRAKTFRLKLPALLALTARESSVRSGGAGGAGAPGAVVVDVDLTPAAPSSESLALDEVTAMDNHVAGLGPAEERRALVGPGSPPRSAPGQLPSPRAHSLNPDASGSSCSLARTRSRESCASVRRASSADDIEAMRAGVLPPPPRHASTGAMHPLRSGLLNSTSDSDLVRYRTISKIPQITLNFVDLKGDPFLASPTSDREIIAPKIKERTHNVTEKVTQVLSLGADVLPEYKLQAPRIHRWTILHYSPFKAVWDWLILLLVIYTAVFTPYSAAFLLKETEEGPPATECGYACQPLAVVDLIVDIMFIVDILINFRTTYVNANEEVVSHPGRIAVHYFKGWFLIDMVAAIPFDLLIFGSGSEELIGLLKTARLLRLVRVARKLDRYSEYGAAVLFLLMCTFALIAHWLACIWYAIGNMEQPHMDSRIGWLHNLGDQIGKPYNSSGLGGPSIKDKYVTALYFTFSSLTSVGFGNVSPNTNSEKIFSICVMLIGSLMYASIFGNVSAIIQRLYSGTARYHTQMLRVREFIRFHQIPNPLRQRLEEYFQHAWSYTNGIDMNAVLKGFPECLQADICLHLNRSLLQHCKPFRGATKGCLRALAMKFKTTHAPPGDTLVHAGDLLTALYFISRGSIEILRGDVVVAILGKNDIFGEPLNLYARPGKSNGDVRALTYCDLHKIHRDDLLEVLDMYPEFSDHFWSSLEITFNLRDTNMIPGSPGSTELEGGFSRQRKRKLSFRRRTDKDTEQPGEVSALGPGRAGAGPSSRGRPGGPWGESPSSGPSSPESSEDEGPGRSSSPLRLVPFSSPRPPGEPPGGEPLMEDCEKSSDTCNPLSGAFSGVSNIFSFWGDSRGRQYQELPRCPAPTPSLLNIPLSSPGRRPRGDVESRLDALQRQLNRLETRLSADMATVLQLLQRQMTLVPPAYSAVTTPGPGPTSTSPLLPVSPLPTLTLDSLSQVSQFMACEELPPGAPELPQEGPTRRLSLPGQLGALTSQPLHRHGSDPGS
row,SMILES,"hERG current change (%, negative = inhibition) at 10uM [%]"
1,O=C(O)C(=O)O.O=C1CCCN1CN1CCCCC1,0.00358
2,COc1ccc(C(=O)ON=C2CCN(c3ccc([N+](=O)[O-])cc3)CC2)cc1,-68.5
3,CCN(CC(=O)Nc1ccc(OC(F)F)cc1)C1CCCCC1,-73.5
4,COc1ccc(CN2CCC(n3nccc3NC(=O)c3ccc4c(c3)OCO4)CC2)cc1C,-80.6
5,O=C(NCCS(=O)(=O)N1CCc2ccccc2C1)c1ccccc1,-23
6,COc1cc(/C=N/Nc2ccc(Cl)c(C(=O)O)c2)ccc1OCC(=O)N1C(C)CCCC1C (stereo not drawn),16.5
7,Cc1ccc(-c2ccc(/C=N/N3C(=O)C4C5C=CC(C6CC56)C4C3=O)o2)c([N+](=O)[O-])c1 (stereo not drawn),-12.5
8,CC(C)(C)NC(=O)c1ccc2c(c1)N(CC(=O)NC1CCCC1)C(=O)C(C)(C)O2,8.72
9,O=C(NC1CC1)C1CCN(C2CCN(Cc3ccccc3C(F)(F)F)CC2)CC1,-53.1
10,CN(CCNC(=O)c1ccc(CS(=O)(=O)c2c(Cl)cccc2Cl)o1)CCc1ccccc1,-70
11,O=C(CSc1nnc2n1CCCN2)c1ccc([N+](=O)[O-])cc1,-49.8
12,Cc1ccc(NC(=O)/C(=C\c2cccc([N+](=O)[O-])c2)NC(=O)c2cccs2)cc1,-1.85
13,Cc1oc(-c2ccccc2)nc1CC(=O)O,8.97
14,Cc1ccc(C(=O)N/C(=C/c2ccc(-c3cc(C(F)(F)F)ccc3Cl)o2)C(=O)NCc2cccnc2)cc1,-1.72
15,CCOC(=O)c1ccc(NC(=O)CN2C(=O)C(C)SC(C)C2=O)cc1 (stereo not drawn),8.95
16,CCOC(=O)CC(=O)Nc1ccc(Br)cc1C(=O)O,-11.3
17,CCN1CCN(c2cc(C)c3cc(NC(=S)NCCN(C)C)ccc3n2)CC1,3.21
18,Cc1ccccc1C(=O)Nc1ccnn1C1CCN(Cc2ccc(CO)o2)CC1,-1.16
19,CCCCN(C)CCNC(=O)C1CCN(S(=O)(=O)c2cccc3nsnc23)CC1,-15.3
20,COc1ccc(C2CC(c3cccs3)=NN2C(=O)CSC2=NCCS2)cc1 (stereo not drawn),-11
21,O=c1cc(CN2CCN(C/C=C/c3ccccc3)CC2)c2cc(O)c(-c3ccccc3)cc2o1,11.6
22,CCOc1ncccc1C(=O)Nc1cc(S(=O)(=O)N2CCCCC2)ccc1Cl,20.5
23,C=CCOc1ccc(/C=C/C(=O)OCC(=O)N(C)CC(=O)Nc2ccc(F)cc2)cc1,7.74
24,N#CC1=C(N)Oc2n[nH]c(-c3ccccc3)c2C12C(=O)Nc1ccccc12 (stereo not drawn),17.4

row,SMILES,"hERG current change (%, negative = inhibition) at 10uM [%]"
1,O=C(c1ccccc1O)N1CCOCC1,3.51
2,CCOc1ccc(/C(O)=C2/C(=O)C(=O)N(CCN(CC)CC)C2c2cccs2)cc1 (stereo not drawn),8.37
3,CCN1CCN(CCCNC(=O)c2ccc3c(c2)N(Cc2ccccc2)CCS3)CC1,-39.3
4,CCN(CC)S(=O)(=O)c1ccc2c(c1)N(CC(=O)NCCc1ccc(S(N)(=O)=O)cc1)C(=O)CO2,-1.7
5,Cc1cccc(NS(=O)(=O)c2c(C(=O)N3CCCC3)c(C)n(C)c2C)c1,18.1
6,Cc1nn(CCCC(=O)N2CCN(c3ccc(F)cc3)CC2)c(C)c1[N+](=O)[O-],-62.1
7,COc1ccc(CC(=O)NC2CCCCCC2)c(OC)c1,-3.09
8,C=CCNC(=O)CN1CCC(O)(c2ccccc2)CC1,4.87
9,CCOC(=O)C1(Cc2ccccc2C(F)(F)F)CCN(C(=O)c2cc(C)n(C)n2)CC1,-22.6
10,NC(=O)c1ccsc1NC(=O)CS(=O)(=O)c1ccccc1,-8.27
11,CCc1cc(=O)oc2cc(C)cc(OCC(=O)NCc3ccncc3)c12,-54.8
12,COc1ccc(C(=O)COC(=O)Cc2n[nH]c(=O)c3ccccc23)c(OC)c1,16.7
13,COc1ccc(/C(N)=N/OC(=O)c2ccc(C)c([N+](=O)[O-])c2)cc1OC,10.1
14,O=C1CCN(Cc2ccccc2)CCN1[C@H](CSc1ccccc1)Cc1ccccc1,-72.1
15,CCOC(=O)c1c(NC(=O)COc2ccccc2)sc2c1CC(C)(C)NC2(C)C,14.3
16,O=C(C[n+]1cn(C(F)F)c2ccccc21)c1ccc(Br)cc1.[Br-],-9.95
17,O=C(c1c[nH]c2ccccc12)N1CCN(Cc2ccccc2)CC1,-13.5
18,O=C(c1nc2ccccn2c1CNCCCn1ncc2ccccc21)N1CCCC1,-37.7
19,CC(=O)Nc1ccc(C(=O)OCC(=O)Nc2ccc([N+](=O)[O-])cc2C(F)(F)F)cc1,7.22
20,Cc1ccccc1-c1ccc(/C=C2/SC(N3CCOCC3)=NC2=O)o1,-15.9
21,O=C(COC(=O)c1ccc(O)cc1)NCC1COc2ccccc2O1 (stereo not drawn),-3.35
22,CCOC(=O)/C=C/C(=O)Nc1ccc(S(=O)(=O)N(C)c2ccccc2)cc1,-2.23
23,CCOc1ccc(N2CC(C(=O)Nc3c(C)n(C)n(-c4ccccc4)c3=O)CC2=O)cc1 (stereo not drawn),22.6
24,Fc1ccc(-n2c(-c3ccc4ccccc4n3)n[nH]c2=S)cc1Cl,31

row,SMILES,"hERG current change (%, negative = inhibition) at 10uM [%]"
1,CC(C(=O)OCC(=O)c1ccc(F)cc1)N1C(=O)C2C3C=CC(C3)C2C1=O (stereo not drawn),-15.4
2,CCN1CCN(c2cc(C)c3cc(NC(=O)c4cc(OC)cc(OC)c4)ccc3n2)CC1,-35.6
3,c1coc(CNc2nc(-c3ccncc3)cs2)c1,-3.17
4,O=S(=O)(Nc1cccnc1)c1cccc(C(F)(F)F)c1,-2.26
5,COc1ccc(NC(=O)OCC(C)C)cc1OC,15.9
6,Cn1c(Cn2c(=O)sc3ccccc32)nnc1SCc1cccc(F)c1,-11.6
7,C/C(=N\OCC(=O)Nc1ccccc1C(C)(C)C)c1ccc2c(c1)OCCO2,-10.9
8,CS(=O)(=O)c1ccc2nc(NC(=O)C3CC(=O)N(c4ccccc4)C3)sc2c1 (stereo not drawn),-4.25
9,Cc1cc(C(=O)Nc2ccc(F)cc2C)n(-c2ccccc2)n1,12.6
10,O=C(NN=C1CCCC1)c1[nH]c2ccc(Cl)cc2c1-c1ccccc1,7.13
11,O=C(c1ccco1)N1CCN(c2ncnc3c2[nH]c2ccc(Cl)cc23)CC1,-65.2
12,O=C(O)c1ccc(NC(=O)C(c2ccccc2)c2ccccc2)cc1,14.3
13,O=C(N/N=C\c1ccc([N+](=O)[O-])o1)C1COc2ccccc2O1 (stereo not drawn),-67.4
14,COc1ccccc1C(=O)Nc1ccc(CN2CCCCC2)cc1,-28.4
15,COCC1CCN(C(=O)C2CCN(c3nc(-c4ccccc4)nc4c3CCC4)CC2)C1 (stereo not drawn),-76.5
16,CCOc1ccccc1CNC(=O)C(C)n1nc(C)c2c(C)n(-c3ccccc3)nc2c1=O (stereo not drawn),-65.4
17,COc1cc2c(cc1OC)C(C)N(CCN1C(=O)c3ccccc3C1=O)CC2 (stereo not drawn),17.5
18,COc1ccccc1NC(=O)C(=O)N(c1cccnc1)C(C(=O)NC(C)(C)C)c1ccccc1 (stereo not drawn),18.7
19,COC(=O)c1ccccc1N/C=C/C(=O)c1ccc(Br)cc1,16.1
20,Cn1cnnc1Sc1cc(N2CCN(S(=O)(=O)c3ccc(Cl)c(Cl)c3)CC2)ccc1[N+](=O)[O-],-10.6
21,CC(=O)NCCc1nc2cc(NC(=O)c3ccc(F)cc3)ccc2n1C,9.6
22,CCc1ccc(C(=O)COC(=O)c2cnccn2)cc1,0.242
23,COc1ccc(CNC(=O)CN(Cc2ccco2)C(=O)CNS(=O)(=O)c2ccccc2)cc1,-38.7
24,NCCSc1c(-c2ccccc2)[nH]c2ccccc12,-12.1

row,SMILES,"hERG current change (%, negative = inhibition) at 10uM [%]"
1,COc1cccc2cc(C(=O)NCc3ccco3)c(=O)oc12,2.32
2,O=C(O)CC[N+](=O)[O-],15.3
3,CCc1nc(NCCO)c(C#N)c2c1CCCC2,13.4
4,Cc1n[nH]c(C)c1S(=O)(=O)N1CCCC(C(=O)N2CCN(c3ccc(Cl)cc3)CC2)C1 (stereo not drawn),-75.1
5,CCN(CC)CCn1c(NC(=O)c2ccc(C(F)(F)F)cc2)nc2ccccc21,-25.7
6,CCc1ccccc1N(CC(=O)N1CCCCC1)S(=O)(=O)c1ccccc1,10.6
7,COc1ccc(CN2CCC(CO)(CCOc3ccccc3)CC2)c(OC)c1C,-83.5
8,Cc1cccc(-n2ncc3c2CCCC3NC(=O)CCN2Cc3ccccc3C2=O)c1C (stereo not drawn),2.55
9,CCOc1ccc(S(=O)(=O)N2CCCCC2)cc1NC(=O)CC1OC(=O)c2ccccc21 (stereo not drawn),-31.3
10,CC(=O)Nc1ccc(NC(=O)C(C)OC(=O)CNC(=O)c2sc3ccccc3c2Cl)cc1 (stereo not drawn),18.6
11,Cc1ccccc1C(=O)O/N=C1\CCS(=O)(=O)c2sccc21,8.17
12,CCc1ccc(CN2CCC(n3nccc3NC(=O)c3ccccc3C)CC2)cc1,-76.2
13,O=[N+]([O-])c1cc(N=Nc2ccc3ccccc3c2)ccc1O,12.8
14,N#Cc1ccc(N2CCN(c3ccc(F)cc3)CC2)cc1,-16.9
15,Cc1ccc(C(c2nnnn2CC2CCCO2)N2CCN(Cc3ccccc3)CC2)cc1 (stereo not drawn),-74.9
16,CCOC(=O)C1=C(CN2CCN(C(=O)c3ccco3)CC2)NC(=O)NC1c1ccccc1 (stereo not drawn),-43.7
17,O=C(CSc1nc2ccccc2[nH]1)NCc1ccco1,-1.16
18,CCc1ccc(C(=O)C(C)OC(=O)C2COc3ccccc3O2)cc1 (stereo not drawn),-18.9
19,O=C(CCc1nc2ccccc2c(=O)[nH]1)Nc1nnc(SCc2ccc(F)cc2)s1,7.47
20,CN(C)CCCn1c(=O)n(Cc2ccco2)c(=O)c2c3c(sc21)CCCCC3,-71.1
21,CC(C)(C)C(=O)N1CCN(CCN2C(=O)c3cccc4cccc(c34)C2=O)CC1,3.09
